The results in this text go back to PubChem BioAssay (NCI).

This is part of a sample that, as a whole, favours compounds with a hit. Of some 83,000 tested, about 20% had one in any assay.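 Values shown are percent growth following 48 h exposure of cells in 96-well plates to a single concentration of compound; below 10 was considered active.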 Values without a mark were called inactive. Calls of active or inactive are those of the source.

What all share (experiment): NCI-60 one-dose screen, 48 h (100 = growth as untreated, 0 = no growth, -100 = all killed)
Conditions in all cases: 10 µM unless noted

For assay [1], the system named is DU-145 prostate.
For assay [2], the system named is K-562 leukemia.
Assay [3] concerns MALME-3M melanoma.
Assay [4] concerns MDA-MB-231 breast.
The test system of assay [5] is RXF 393 renal.
The subject of assay [6] is SF-268 CNS.
In assay [7] the test system is SF-539 CNS.
The test system of assay [8] is UACC-257 melanoma.
Assay [9] relates to M14 melanoma.
For assay [10], the system named is HCT-15 colon.
The test system of assay [11] is HT29 colon.
Assay [12] deals with SNB-75 CNS.
Assay [13] relates to SNB-19 CNS.
Assay [14] concerns U251 CNS.
For assay [15], the system named is PC-3 prostate.
Assay [16] relates to SK-MEL-5 melanoma.
Assay [17] concerns UACC-62 melanoma.
Assay [18] deals with LOX IMVI melanoma.
In assay [19] the test system is SK-MEL-28 melanoma.

As for `CCCCN(CCCC)CCC(O)c1cc2ccc(C(F)(F)F)cc2c2cc(C(F)(F)F)ccc12` (configuration not stated), the growth is 55.3% in assay [1]; 5.28% (active) in assay [2]; 47.8% in assay [3]; 33.2% in assay [4]; 7.74% (active) in [5]; 63.3% in assay [6]. Besides, the growth in assay [7] is 48.7%; in assay [8], 41.6%; in [9] it was 18.8%; in [10], 27.3%; in assay [11] it was 8.42% (active); in assay [12] it was 60.9%. Moreover, the growth is 72.6% in assay [13]; 45.2% in assay [14]; 35.6% in [15]; 38.9% in assay [16]; 40.8% in [17]; -58.4% (active) in [18]. For the same molecule, the growth in [19] is 77.2%.

As for `O=c1c2sc3ncc(Cl)cc3c2nnn1-c1cccc(Cl)c1`, the growth is 65.3% in [1]; 68.1% in [2]; 75.3% in [3]; 110% in assay [4]; 96.2% in [5]; 66.1% in [6]. Besides, the growth in assay [7] is 82.1%; in [8], 112%; in assay [9], 85.1%; in assay [10] it was 87.5%; in assay [11], 75.9%; in [12] it was 70.1%. Besides, the growth was 98.2% in assay [13]; 59.9% in assay [14]; 82.7% in assay [15]; 96.3% in assay [16]; 96.8% in assay [17]; 52.9% in [18]. Also, in assay [19], the growth is 90.5%.

Turning to `CC1CCN(Cc2ccc(NC(=O)c3cc4ccc5cccnc5c4[nH]3)cc2)CC1`, the growth was 2.24% (active) in assay [1]; 8.98% (active) in assay [2]; 10.2% in assay [3]; 23.2% in [4]; -3.5% (active) in [5]; 37.4% in assay [6]. Besides, the growth in assay [7] is 8.44% (active); in assay [8], -40.6% (active); in [9], -22.5% (active); in assay [10], 22.2%; in assay [11] it was 6.27% (active); in assay [12], 14.5%. The growth in [13] was 64.6%; in assay [14] it was 14.7%; in assay [15], 41.6%; in assay [16] it was 2% (active); in [17], -65.4% (active); in [18], 8.82% (active). Moreover, the growth in [19] was -31.9% (active).

Turning to `C[C@@H](C[C@H](CC1CC1)c1ccccc1)c1ccc2ccccc2c1`, the growth is 106% in [1]; 104% in [2]; 96.7% in assay [3]; 106% in assay [4]; 117% in [5]; 98.5% in assay [6]. Also, the growth in assay [7] was 96.9%; in assay [8], 106%; in assay [9] it was 102%; in assay [10], 107%; in assay [11], 105%; in assay [12], 85%. In addition, the growth in [13] is 101%; in assay [14], 101%; in [15], 98.9%; in [16], 99.9%; in assay [17], 103%; in assay [18], 98.4%. Further, the growth in [19] was 107%.

Turning to `CCC(=O)NC(O)C(Cl)(Cl)C(C)Cl` (configuration not stated), the growth was 116% in assay [1]; 112% in [2]; 87% in assay [3]; 99.8% in assay [4]; 111% in [5]; 109% in assay [6]. For the same molecule, the growth was 99.3% in [7]; 93.4% in assay [8]; 98.7% in assay [9]; 95.6% in assay [10]; 95.4% in assay [11]; 91.7% in assay [12]. Besides, the growth in assay [13] was 98.4%; in assay [14], 98.6%; in [15] it was 98.2%; in assay [16], 97.7%; in [17] it was 97.5%; in assay [18] it was 96.4%. Moreover, in [19], the growth is 104%.

For `CC(CN1CCN(C)CC1)CN1c2ccccc2Sc2ccc(C(F)(F)F)cc21` (configuration not stated), the growth in assay [1] is 61.7%; in assay [2] it was -31.2% (active); in assay [3], 62.9%; in assay [4], 27.6%; in [5], 18.7%; in [6], 52.2%. Besides, the growth in [7] was 67.5%; in assay [8], 30%; in assay [9], 0.817% (active); in assay [10], 6.79% (active); in [11], -49.9% (active); in assay [12], 45.5%. The growth in assay [13] was 63.1%; in assay [14], 1% (active); in assay [15], 31.3%; in assay [16], -82.7% (active); in [17], -40.4% (active); in assay [18] it was -2.88% (active). The growth in [19] was 22.4%.

Take `Cc1ccc(N=CNN=C(N)N)cc1`: the growth in [1] is 113%; in assay [2], 87.8%; in assay [3] it was 114%; in assay [4], 118%; in assay [5], 110%; in [6], 105%. Also, the growth in [7] is 94.8%; in assay [8] it was 97.4%; in [9] it was 103%; in assay [10] it was 100%; in assay [11], 105%; in [12], 96.8%. In addition, the growth in assay [13] was 105%; in assay [14], 97.2%; in assay [15], 107%; in [16], 105%; in [17], 89.8%; in assay [18], 113%. Further, in assay [19], the growth was 106%.

On to `C#CC[C@@H]1C[C@]2(C)[C@H]3CC=C4[C@H]5[C@@H](C)[C@H](C)CC[C@]5(C(=O)NCCCCCCCCN)CC[C@@]4(C)[C@]3(C)CC[C@H]2C(C)(C)[C@H]1OC(C)=O`, for which the growth is 41.8% in [1]; -23.4% (active) in assay [2]; 66% in [3]; 56% in assay [4]; 70.4% in assay [5]; 92.9% in assay [6]. The growth in assay [7] was 83.8%; in [8] it was 100%; in assay [9] it was 29.3%; in assay [10], -62.1% (active); in assay [11], -65.4% (active); in assay [12], 83.2%. The growth in assay [13] was 64.8%; in assay [14] it was -90.8% (active); in assay [15], -21.7% (active); in assay [16], 91.9%; in assay [17], 105%; in assay [18], -52.9% (active). Moreover, the growth in [19] is 103%.
